The supplement of paper PMC8975748
Counter-ions that a name gives are not always drawn. ± gives the standard deviation of the averaged measurements.

Each compound was assayed on Saccharomyces cerevisiae BY4741 SeMeCo community (assay: mean cell size (pixel area) (pixels); higher = larger cells). Settings: 10 µM; 24 h; SM minimal medium.
Outline: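 Mean cell pixel area per well was measured in a four-plasmid fluorescent community of Saccharomyces cerevisiae BY4741, where every plasmid complements one auxotrophy and carries a fluorescent marker. Cells from an overnight preculture at OD600 = 1.0 were diluted to OD600 = 0.3 and dispensed at 70 µl into 384-well plates acoustically predosed with drug to a final 10 µM in SM medium. Incubation lasted 24 h, followed by paraformaldehyde fixation, automated confocal imaging and analysis in Harmony. Reported figures are averaged over 3 replicates. Same SeMeCo high-content imaging drug screen: Selleck FDA-approved drugs at 10 µM, 24 h in SM medium, 384-well plates, 3 replicates.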

| SMILES | mean cell size |
| --- | --- |
| COc1ccc(C(CN(C)C)C2(O)CCCCC2)cc1 (stereo not given) [Venlafaxine] | 12.1 ± 0.091 |
| C=CC[C@]1(O)CC[C@H]2[C@@H]3CCC4=CC(=O)CCC4=C3C=C[C@@]21C [Altrenogest] | 12.58 ± 0.1 |
| C[C@@H]1CC[C@H]2[C@@H](C)C(=O)O[C@@H]3O[C@@]4(C)CC[C@@H]1[C@]32OO4 [Artemisinin] | 12.3 ± 0.3 |
| COc1cc2c(cc1OC)C1CC(=O)C(CC(C)C)CN1CC2 (stereo not given) [Tetrabenazine (Xenazine)] | 12.62 ± 0.049 |
| NCC(O)c1ccc(O)cc1 (racemic) [(+,-)-Octopamine HCl] | 12.3 ± 0.14 |
| CC(C)N(CCC(C(N)=O)(c1ccccc1)c1ccccn1)C(C)C (stereo not given) [Disopyramide] | 12.27 ± 0.1 |
| C[N+]1(C)[C@@H]2C[C@@H](OC(=O)[C@H](CO)c3ccccc3)C[C@H]1[C@@H]1O[C@@H]12 [Methscopolamine] | 12.49 ± 0.031 |
| CC[N+](C)(CC)CCOC(=O)C(O)(c1ccccc1)c1ccccc1 [Methylbenactyzine Bromide] | 12.6 ± 0.34 |
| CN1[C@@H]2CC[C@H]1C[C@@H](OC(=O)[C@H](CO)c1ccccc1)C2 [Hyoscyamine] | 12.27 ± 0.064 |
| CN[C@@H]1[C@@H](O)[C@@H](O[C@@H]2[C@@H](O)[C@H](O[C@H]3O[C@H](CN)CC[C@H]3N)[C@@H](N)C[C@H]2N)OC[C@]1(C)O.CN[C@@H]1[C@@H](O)[C@@H](O[C@@H]2[C@@H](O)[C@H](O[C@H]3O[C@H]([C@@H](C)N)CC[C@H]3N)[C@@H](N)C[C@H]2N)OC[C@]1(C)O.CN[C@@H]1[C@@H](O)[C@@H](O[C@@H]2[C@@H](O)[C@H](O[C@H]3O[C@H]([C@@H](C)NC)CC[C@H]3N)[C@@H](N)C[C@H]2N)OC[C@]1(C)O [Gentamicin Sulfate] | 12.1 ± 0.15 |
| CCOC(=O)Nc1ccc(NCc2ccc(F)cc2)cc1N [Retigabine 2HCl] | 12.5 ± 0.25 |
| O=c1cccc2n1C[C@@H]1CNC[C@H]2C1 [Cytisine] | 12.6 ± 0.21 |
| COc1ccc2c3c([nH]c2c1)C(C)=NCC3 [Harmaline] | 12.4 ± 0.34 |
| Cc1cc(O)ccc1Cl [Chlorocresol] | 12.6 ± 0.13 |
| CC1(C)S[C@@H]2[C@H](N)C(=O)N2[C@H]1C(=O)O [6-Aminopenicillanic acid] | 12.1 ± 0.25 |
| O=C(O[C@H]1C[C@H]2CC[C@@H](C1)[N+]21CCCC1)C(O)(c1ccccc1)c1ccccc1 [Trospium chloride] | 12.5 ± 0.18 |
| N#Cc1nn(-c2c(Cl)cc(C(F)(F)F)cc2Cl)c(N)c1[S+]([O-])C(F)(F)F (stereo not given) [Fipronil] | 12.3 ± 0.2 |
| CC(C)(O)C(Cl)(Cl)Cl [Chlorobutanol] | 12.5 ± 0.16 |
| Cc1cc(C(C#N)c2ccc(Cl)cc2)c(Cl)cc1NC(=O)c1cc(I)cc(I)c1O (stereo not given) [Closantel Sodium] | 12.2 ± 0.24 |
| CNC1CC(N)C(O)C(OC2OC(CO)C(O)C3OC4(OC(C(N)CO)C(O)C(O)C4O)OC23)C1O (stereo not given) [Hygromycin B] | 11.8 ± 0.24 |

| SMILES | mean cell size |
| --- | --- |
| CC[C@H]1CN2CC[C@]3(C(=O)Nc4ccccc43)[C@@H]2C[C@@H]1/C(=C\OC)C(=O)OC [Rhynchophylline] | 12.38 ± 0.1 |
| CCN(C)C(=O)Oc1cccc([C@H](C)N(C)C)c1 [Rivastigmine Tartrate] | 12.38 ± 0.056 |
| CN1[C@@H]2CC[C@H]1C[C@@H](OC(=O)C(CO)c1ccccc1)C2 (stereo not given in full) [Atropine sulfate monohydrate] | 12.26 ± 0.093 |
| CC[C@@]1(O)C(=O)OCc2c1cc1n(c2=O)Cc2cc3ccccc3nc2-1 [Camptothecin] | 12.3 ± 0.14 |
| C[C@@H]1[C@H](O)[C@@H](C)/C=C/C=C/CC/C=C/C=C/C=C/C=C/[C@H](O[C@H]2O[C@@H](C)[C@H](O)[C@@H](N)[C@H]2O)C[C@@H]2O[C@](O)(C[C@@H](O)[C@H](O)CC[C@@H](O)C[C@@H](O)C[C@@H](O)CC(=O)O[C@H]1C)C[C@H](O)[C@H]2C(=O)O [Nystatin (Fungicidin)] | 9.704 ± 0.046 |
| [O-][n+]1ccccc1[S-].[O-][n+]1ccccc1[S-].[Zn+2] [Zinc Pyrithione] | 15.2 ± 0.23 |
| C=CCN1C[C@H](C(=O)N(CCCN(C)C)C(=O)NCC)C[C@@H]2c3cccc4[nH]cc(c34)C[C@H]21 [Cabergoline] | 12.2 ± 0.17 |
| Nc1ccncc1 [4-Aminopyridine] | 12.2 ± 0.16 |
| CC(C)=CCOc1c2occc2cc2ccc(=O)oc12 [Imperatorin] | 12.6 ± 0.14 |
| COc1ccc2c(c1)[C@]13CCCC[C@@H]1[C@H](C2)N(C)CC3 [Dextromethorphan hydrobromide hydrate] | 12.5 ± 0.24 |
| Cn1cc(C2=C(c3cn(C4CCN(Cc5ccccn5)CC4)c4ccccc34)C(=O)NC2=O)c2ccccc21 | 12.41 ± 0.12 |
| C=C[C@H]1CN2CC[C@H]1C[C@H]2[C@H](O)c1ccnc2ccccc12 [Cinchonidine] | 12.47 ± 0.048 |
| COc1ccc(C(CN(C)C)C2(O)CCCCC2)cc1 (stereo not given) [Venlafaxine HCl] | 12.3 ± 0.27 |
| CN(C)C(=O)Oc1cccc([N+](C)(C)C)c1 [Neostigmine Bromide] | 11.8 ± 0.15 |
| NCCc1c[nH]c2ccc(O)cc12 [Serotonin HCl] | 12.2 ± 0.41 |
| Oc1cc(Cl)ccc1Oc1ccc(Cl)cc1Cl [Triclosan] | 12.5 ± 0.31 |
| C[C@H]1O[C@H](O[C@H]2[C@H](O)[C@@H](O)[C@@H](O)[C@H](O)[C@@H]2O)[C@@H](N)C[C@@H]1NC(=N)C(=O)O [Kasugamycin hydrochloride] | 12.1 ± 0.21 |
| CN1[C@@H]2C[C@@H](OC(=O)[C@H](CO)c3ccccc3)C[C@H]1[C@@H]1O[C@@H]12 [Scopolamine HBr] | 12.5 ± 0.14 |
| Oc1cccc2cccnc12 [8-Hydroxyquinoline] | 12.61 ± 0.039 |
| O=[N+]([O-])C(Br)(CO)CO [Bronopol] | 12.2 ± 0.43 |
